# Experimental data reported in PubChem BioAssay AID686971 (National Center for Advancing Translational Sciences (NCATS), 2013).
# The campaign covered roughly 360,000 compounds. About 7,500 (2.1%) were called active. Entries that show only a call come without a potency. Another 8% or so got no clear call; they are omitted. This is one part of a sample in which actives are shown more often than they occur. Calls follow the shape of the dose curve; as a rule, active = well fitted cell-killing curve with a large enough effect; inconclusive = small, poorly fitted or top-dose-only effect, or effect the other way, or another doubt; inactive = no such curve, though single readings can be large or run the other way.
# Assay: qHTS for induction of synthetic lethality in tumor cells producing 2HG: qHTS for the HT-1080-IDH1KD cell line
# Conditions: HT-1080 IDH1 knockdown viability, ATP luminescence, 48 h; series mostly up to 46.1 µM
# Source text: Unbiased genomic sequencing for 22 glioma genomes found recurrent mutation of IDH1 on chromosome 2q33, a gene encoding the cytosolic isoform of IIDH1 associated with the tri-carboxylic acid cycle (TCA) that catalyzes the oxidative decarboxylation of isocitrate, yielding alpha-ketoglutarate and CO2 via NADP+ to NADPH conversion. Subsequent studies confirmed the recurrent IDH mutations in up to 70% of secondary gliomas and in 10% of AML cases. In addition, the somatic mutation of cancer-associated IDH1 is a point mutation resulting in various amino-acid substituents at Arginine132 (IDH1 R132), a key residue found in the enzyme's active site that when mutated, results in the loss-of-function in metabolizing isocitrate but confers a gain-of-function to produce the oncometabolite 2-hydroxyglutarate (2HG). This in effect defines IDH1 as an oncogene and provides an extraordinary opportunity to discover chemical probes against mutant IDH1 that may translate into much needed new therapies for glioma and AML patients.
# This assay aims to perform a synthetic-lethal screen for chemical probes specific for 2HG-producing tumor cells using matched paired cell lines (1) HT-1080-NT fibrosarcoma cell line that overproduces 2HG and (2) HT-1080-IDH1KD cell line which has IDH1 expression knocked-down. Desirable compounds are toxic to the NT fibrosarcoma cell line but not to the IDH1KD cell line. The data in this AID corresponds to the results of the qHTS against the HT-1080 IDH1KD cell line.
# [1] Dang L, Jin S, Su SM. IDH mutations in glioma and acute myeloid leukemia. Trends of Mol Med. 2010; 16(9): 387-97.
# [2] Dang L et al. Cancer-associated IDH1 mutations produce 2-hydroxyglutarate. Nature. 2010; 465(7300):966.
# Molecular Libraries Probe Production Centers Network [MLPCN]
# NIH Chemical Genomics Center [NCGC]
# Assay Submitter (PI): Lenny Dang Ph.D., Agios Pharmaceuticals
# Suspensions of trypsinized HT-1080-IDH1KD cells were dispensed into white, tissue culture-treated, solid 1536-well plates at 5uL/well (750 cells/well final concentration) in RPMI medium supplemented with 5% FBS. Plates were incubated at 37 degrees C for 2 hours, after which 23 nL of compounds or DMSO were delivered to each well using a pin tool. Plates were then incubated at 37 degrees C for an additional 48 hours. CellTiter-Glo viability reagent (Promega) was dispensed into wells (2.5uL/well) and incubated at room temperature for 10 minutes. The plates were measured on a PerkinElmer ViewLux plate reader for luminescent signal (clear filter, 1 sec exp.). DMSO-treated control wells and media-only (no cells) control wells were used to normalize %Activity of identified toxic compounds; DMSO-treated wells corresponded to 0%Activity (100% viability), while media-only controls were used to normalize 100%Activity (0% viability). To minimize variability between cell lines, both HT-1080-NT and HT-1080-IDH1KD lines were dispensed and treated with identical compound series in single batches.
# Concentration-response curves were fitted to the signals arising from the resulting luminescence. The concentration-effect curves were then classified based on curve quality (r2), response magnitude and degree of measured activity, and compounds were subsequently categorized based on their curve class.
# Potency is read from the fitted curve at half-maximal effect.
row,Structure (SMILES),Potency
1,O=C1C=C(c2ccc(Cl)cc2)C(=O)N1Nc1ccccc1,18.4 µM (active)
2,CN1c2ccc(C=O)c3c(C=O)ccc(c23)N(C)C1(C)C,11.6 µM (active)
3,O=CNc1cc(-c2ccc(C(=O)N3CCOCC3)cc2)cn2c(-c3ccc(F)cc3)cnc12,13 µM (active)
4,COc1ccc(Nc2cc(=O)oc3ccccc23)cc1,5.8 µM (active)
5,O=C(Nc1cccc2ccccc12)NC1CC1,inactive
6,CC(=O)c1ccc(Nc2nc(C(N)c3ccccc3)cs2)cc1 (stereo not drawn),inactive
7,COc1ccc(-c2nc(-c3ccccc3)no2)c(OC)c1,14.1 µM (active)
8,COc1ccc(-c2nc3ccccc3c(=O)n2CCc2ccc(O)cc2)cc1,inactive
9,O=C(NCc1cccnc1)c1ccc2nc([C@@H]3O[C@H](CO)[C@H](O)[C@H](O)[C@H]3O)[nH]c2c1,inactive
10,CC1(C(=O)NS(=O)(=O)c2ccc(Cl)cc2)CCN1C(=O)CC1CCCC1 (stereo not drawn),inactive
11,c1ccc2c(NC3C4CC5CC(C4)CC3C5)nc(N3CCOCC3)nc2c1 (stereo not drawn),18.4 µM (active)
12,CCOC(=O)C1CCCN(C(=O)c2cccc3ccccc23)CC1 (stereo not drawn),inactive
13,COc1ccc(CC(=O)N/N=C/c2cc([N+](=O)[O-])cc(Br)c2O)cc1,inactive
14,O=C(NCCN1CCOCC1)c1ccc2c(c1)N(Cc1cccc(Cl)c1)C(=O)c1ccccc1S2(=O)=O,inactive
15,O=C(COc1ccc(S(=O)(=O)N2CCCC2)cc1[N+](=O)[O-])N1CCCCC1,inactive
16,COc1ccc(C(=O)NN(C)c2nc(-c3ccccc3)cc(C)c2S(C)(=O)=O)cc1,inactive
17,CCOc1cccc(=O)c2c(C)n(CC3CCCO3)c(C)c12 (stereo not drawn),inactive
18,C/C(=N\NC(=S)NC(C)C)c1ccc(C(C)(C)C)cc1,16.4 µM (active)
19,COC(=O)c1ccc(C2CC(=O)Nc3cc(OC)c(OC)cc32)cc1 (stereo not drawn),inactive
20,CC(=O)NC(Cc1c[nH]c2ccccc12)C(=O)O (stereo not drawn),inactive
21,CCOc1ccccc1CNS(=O)(=O)c1cc(-c2cc(C)no2)ccc1C,inactive
22,CNc1cc(-c2c(OC)cccc2OC)ncn1,inactive
23,O=C1C(Cl)=C(Oc2ccccc2)C(=O)c2ccccc21,2.59 µM (active)
24,Cc1ccccc1CN1C(=O)CSCC1(C)C(=O)Nc1c(C)cccc1C (stereo not drawn),inactive
25,O=C1CC(c2ccccc2)=NN1c1ccc([N+](=O)[O-])cc1,20.6 µM (active)

row,Structure (SMILES),Potency
1,Cc1cccc(-c2cnc(C(O)c3ccc4ccccc4c3)[nH]2)c1 (stereo not drawn),inactive
2,CCC(C(=O)OCC(=O)Nc1ccc(C(=O)Nc2ccc(OC)cc2)cc1)c1ccccc1 (stereo not drawn),25.9 µM (active)
3,O=C(O)CSc1nnc(-c2ccc3c(c2)OCO3)n1-c1ccccc1,inactive
4,Cc1ccc2nc(/C(C#N)=C\c3ccc(OC(=O)c4cccs4)cc3)[nH]c2c1,7.94 µM (active)
5,CCNC(=S)Nc1ccc(OC(F)(F)F)cc1,inactive
6,COc1ccc(-c2ccc3[nH]c4c(c3c2)CCN2C[C@H]3[C@H](C)ON(C)[C@H]3C[C@@H]42)cc1,inactive
7,COc1ccc(CN2C(=O)C(CC(=O)NCCCCc3ccccc3)CC(C(=O)N3CCOCC3)=C2C)cc1 (stereo not drawn),inactive
8,Fc1ccc(NC(=S)N2CCc3[nH]c4ccccc4c3C2)cc1,inactive
9,O=C(CC(CC(=O)c1ccccc1)c1ccco1)c1ccccc1,inactive
10,CCOC(=O)C1CCCN(C(=O)/C=C/c2ccc(OC)cc2)C1 (stereo not drawn),inactive
11,CC(C)n1cnc2c(Nc3cccc(Cl)c3)nc(N(CCO)CCCO)nc21,14.6 µM (active)
12,C/C(=N/Nc1ccc(Cl)cc1)c1cnnc(-c2ccccc2)n1,inactive
13,CC(C)C1CC2=C(C(=O)OC(C)(C)O2)C(c2ccc(F)cc2)O1 (stereo not drawn),inactive
14,Cc1cccc(S(=O)(=O)N(C)C[C@H]2OCc3cnnn3CCCC(=O)N([C@@H](C)CO)C[C@H]2C)c1,inactive
15,CCCNC(=O)C1CC(=O)N(c2ccc(OCc3ccccc3)cc2)C1 (stereo not drawn),inactive
16,CC(C)C[C@H](NC(=O)Nc1cccc(C(F)(F)F)c1)C(=O)O,inactive
17,CC1=C(C(=O)N2CCOCC2)CC(CC(=O)NCC2CCCCC2)C(=O)N1Cc1ccc(F)cc1 (stereo not drawn),inactive
18,COc1ccccc1-c1cc(NC(C)=O)c2ncc(-c3ccc(F)cc3)n2c1,inactive
19,CCC(C(=O)Nc1c(C)cccc1C)n1c(-c2cc(C)cs2)nc2ccccc21 (stereo not drawn),inactive
20,C[C@H](NC(=O)CC[C@H]1O[C@@H](n2ccc(=O)[nH]c2=O)[C@H](O)[C@@H]1O)c1cccc2ccccc12,inactive
21,CCCC(=O)N1CCC1(C)C(=O)Nc1ccc(-n2cncn2)cc1 (stereo not drawn),inactive
22,COCCCn1c(C(=O)NC2CCCCC2)cc2c(=O)n3cccc(C)c3nc21,inactive
23,CC1C(=O)N(Cc2cn(Cc3ccco3)nn2)CCS(=O)(=O)N1Cc1ccc(-c2cccc(CO)c2)cc1 (stereo not drawn),inactive
24,C[C@@H]1CN([C@@H](C)CO)C(=O)CCCn2nncc2CO[C@H]1CN(C)C(=O)Nc1ccc(C(F)(F)F)cc1,inactive
25,CC(=O)c1cccc(-c2cnc3c(NC=O)cc(-c4cccc(C(=O)N(C)C)c4)cn23)c1,inactive

row,Structure (SMILES),Potency
1,Cc1ccc(C(=O)N2CCCc3ccccc32)c(Cl)c1,inactive
2,COc1ccc(CNC2CCCCC2)cc1,inactive
3,COc1ccc(CN2C(=O)C(CC(=O)NC3CCCCC3)CC(C(=O)N3CCOCC3)=C2C)cc1 (stereo not drawn),inactive
4,COc1cccc(CNc2nc(NCc3ccccc3OC)nc3ccsc23)c1,23.1 µM (active)
5,Cc1ccc(S(=O)(=O)N(C)C2(C)CCS(=O)(=O)C2)cc1 (stereo not drawn),inactive
6,Cn1c(=O)c([N+](=O)[O-])c(Oc2ccccc2)c2ccccc21,23.1 µM (active)
7,COc1ccc2c(c1)C(C)=CC(C)(C)N2C(=O)CNCc1ccc2c(c1)OCO2,8.91 µM (active)
8,CCCCc1c(-c2ccc(Br)cc2)ncn1CCc1ccccc1OC,7.31 µM (active)
9,COc1cc(NC(=O)C2=C(C)OCCS2)c(Cl)cc1C(=O)NCCCN1CCCC(C)C1 (stereo not drawn),inactive
10,COc1ccc(C2=NOC(C(=O)NCc3ccco3)C2)cc1OC (stereo not drawn),4.47 µM (active)
11,O=C(CSc1ncn[nH]1)Nc1nc2c(F)c(F)c(F)cc2s1,inactive
12,O=C(CCc1ccc(O)cc1)NN=Cc1cc(Br)ccc1O,16.4 µM (active)
13,O=C(Nc1cccc2cccnc12)c1ccc2sc([C@H]3C[C@H](O)[C@@H](CO)O3)nc2c1,inactive
14,COC(=O)C[C@H]1C=C[C@@H](NS(=O)(=O)c2ccc(C)cc2)[C@@H](CO)O1,inactive
15,Cc1cccc(NC(=O)c2ccc(S(=O)(=O)N(C)c3ccccc3)cc2)n1,inactive
16,Cc1ccc(S(=O)(=O)N2CC3C(=O)C[C@@H](c4ccccc4Cl)N(S(=O)(=O)c4ccc(C)cc4)C3CC2c2ccccc2)cc1 (stereo partly drawn),inactive
17,OCCc1ccc(NCCc2ccco2)cc1,inactive
18,C#Cc1cc(N2CCN(C(=O)c3ccoc3)CC2)n2nc(-c3cccc(Cl)c3)cc2n1,9.2 µM (active)
19,COCC(C)OC(=O)c1c(N)n(CCCN2CCOCC2)c2nc3ccccc3nc12 (stereo not drawn),inactive
20,CCn1c(SCC(=O)Nc2ccc3c(c2)OCCO3)nnc1-c1ccncc1,inactive
21,Cc1cccc2nc(CSc3nc4[nH]ncc4c(=O)n3-c3cccc(Cl)c3)cc(=O)n12,inactive
22,COc1ccc(C(C)(O)c2nc(-c3ccc(C)c(C)c3)cs2)cc1 (stereo not drawn),inactive
23,CCCCNC(=O)C[C@@H]1C[C@@]2(C(=O)OCC)CCC=C2N(Cc2cccc3ccccc23)C1=O,inactive
24,Cc1nc(C(F)(F)F)ccc1C(=O)N1CCC1(C)C(=O)NS(=O)(=O)c1ccccc1Cl (stereo not drawn),inactive
25,Cc1nnnn1/C(=C\c1ccccc1)C(=O)OCC(=O)N1CC2(C)CC1CC(C)(C)C2 (stereo not drawn),14.6 µM (active)

row,Structure (SMILES),Potency
1,CCOC(=O)C(C(=O)OCC)C(C#N)c1ccccc1 (stereo not drawn),inactive
2,CN1CCN(c2ccncc2S(=O)(=O)N2CCCC2)CC1,inactive
3,CCC(C)C(CO)NC(=O)/C=C/[C@H]1O[C@@H](n2cnc3c(NC(=O)c4ccccc4)ncnc32)[C@H](O)[C@@H]1O (stereo partly drawn),inactive
4,Cc1cc(C)nc(SCc2ccccc2C#N)n1,inactive
5,CCOc1ccc(NC(=O)CSc2nnc3c(n2)[nH]c2ccc(S(=O)(=O)N4CCOCC4)cc23)cc1,inactive
6,O=C(COC(=O)c1cccc(Cl)c1Cl)NC1CCCCCC1,inactive
7,Nc1ncnc2c1ncn2[C@@H]1O[C@H](CNC(=O)[C@H](N)Cc2cccnc2)[C@@H](O)[C@H]1O,inactive
8,O=C(COC(=O)c1ccccc1C(=O)N1CCN(c2ccccc2)CC1)NCc1ccccc1,inactive
9,CCCC/C=C/c1cccc2nncn12,inactive
10,COc1ccc(CNC(=O)Cc2ccc(-c3ccccc3)cc2)cc1OC,14.6 µM (active)
11,COc1ccc(Nc2ccc3ccccc3c2)cc1,inactive
12,Nc1cc(=O)c2[nH]cnc2[nH]1,inactive
13,CC1(Oc2cccc(F)c2)CCN(Cc2ccccc2OC(F)F)C1 (stereo not drawn),inactive
14,CCOc1ccc(C2C(C(=O)NC)=C(C)Nc3nc4ccccc4n32)cc1OC (stereo not drawn),inactive
15,CCC(C)C(=O)Nc1ccccc1N1CCN(c2ccc(F)cc2)CC1 (stereo not drawn),inactive
16,Cc1cc(N)n2nc(-c3ccc(C(C)(C)C)cc3)cc2n1,20.6 µM (active)
17,CC(=O)NC(c1cccc(F)c1)c1nc(-c2cccc(F)c2)cs1 (stereo not drawn),inactive
18,COc1cccc(OCc2cc(C(=O)N3CCN(C(=O)c4ccco4)CC3)no2)c1,inactive
19,Cc1ccc2cccc([N+](=O)[O-])c2n1,inactive
20,C[C@H](CO)N1C[C@H](C)[C@@H](CN(C)S(=O)(=O)c2ccc(F)cc2)OCc2cnnn2CCCC1=O,inactive
21,CN1CCN(C(=O)c2ccc(NC(=O)c3ccc(Br)o3)cc2)CC1,inactive
22,CC(CC(=O)O)C(=O)c1ccc(Cl)c([N+](=O)[O-])c1 (stereo not drawn),inactive
23,CC1=C(C(=O)N2CCOCC2)CC(CC(=O)NCc2cccc3ccccc23)C(=O)N1CCC1=CCCCC1 (stereo not drawn),inactive
